Shown are actives, neighbours in structure and some others; about 6.7% of the full set was active somewhere.
Tcruzi prolif: inhibitors of T. cruzi proliferation | T. cruzi beta-gal in NIH3T3, GalScreen luminescence, 90 h | inhibition, % at 8.34 µM | hit rate 5.9% among 77,000;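 active = mean inhibition above about 93%, with at least 55% of replicates each passing it, limit read from the data, passing the limit was not always enough; inconclusive = only one of those two conditions holds; inactive = neither condition holds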
C diff growth: blocks growth of Clostridium difficile | Clostridium difficile clinical isolate growth, OD600, 24 h; stronger effect = lower value | hit rate 0.25% among 86,000 | growth activity, negative = inhibition, % at 16 µg/mL (by protocol) | AID 1259249;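 active = mean growth activity at or below -80% and every replicate also at or below -80%; inconclusive = mean at or below -80% but some replicate above -80%; inactive = mean growth activity above -80%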;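 also: 0% = DMSO wells and -100% = levofloxacin 16 µg/mL wells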
Pf Dd2 inh: inhibitors of Plasmodium falciparum Dd2 growth | P. falciparum Dd2 growth, SYBR Green, 72 h; stronger effect = lower value | activity change, % at 10 µM | hit rate 2.3% among 94,000 | AID 1159554; in the data active = activity change below about -80%; inconclusive = no clear call, values can overlap the other calls
* marks the source's active call; other numbers are inactive results; ? = inconclusive; . = not tested or not shown.

SMILES	Tcruzi prolif	C diff growth	Pf Dd2 inh
COc1ccccc1-c1ccc2c(c1)O[C@@H](CN(C)C(C)=O)[C@@H](C)CN([C@H](C)CO)S2(=O)=O	20	0	9
C[C@H]1CN([C@@H](C)CO)C(=O)c2cccc(NC(=O)c3ccc(-c4nccs4)cc3)c2O[C@H]1CN(C)Cc1ccc(C(F)(F)F)cc1	81	.	-42
COc1cccc(NC(=O)N2C[C@@H](O)COC[C@@H]3O[C@H](CC(=O)NC4Cc5ccccc5C4)CC[C@H]32)c1	87	1	-49
C[C@H]1CN([C@@H](C)CO)C(=O)c2c(c3ccccc3n2C)-c2ccccc2CO[C@@H]1CN(C)S(=O)(=O)c1cccc(C#N)c1	60	1	-30
C[C@@H]1CN([C@@H](C)CO)C(=O)c2c(c3ccccc3n2C)-c2ccccc2CO[C@H]1CN(C)S(=O)(=O)c1ccc(C(F)(F)F)cc1	.	45	-89*
C[C@@H]1CCCCO[C@@H](CN(C)S(=O)(=O)c2ccccc2)[C@@H](C)CN([C@H](C)CO)C(=O)c2cc(NC(=O)Nc3cccc4ccccc34)ccc2O1	26	2	1
COc1ccccc1-c1ccc2c(c1)[C@@H]1[C@@H](CCN1S(=O)(=O)c1ccccc1OC)[C@H](CO)N2	26	40	-58
C[C@@H]1CCCCO[C@H](CN(C)Cc2ccc(C(F)(F)F)cc2)[C@@H](C)CN([C@H](C)CO)C(=O)c2cc(NC(=O)CCC(F)(F)F)ccc2O1	-52	-1	-38
C[C@@H]1CCCCO[C@@H](CN(C)C(=O)Nc2ccc(F)cc2)[C@H](C)CN([C@@H](C)CO)C(=O)c2cc(NC(=O)c3ccncc3)ccc2O1	43	4	18
CC(C)NC(=O)N(C)C[C@H]1Oc2ccc(NS(=O)(=O)c3cccs3)cc2C(=O)N([C@@H](C)CO)C[C@@H]1C	-119	.	4
CCCNC(=O)Nc1ccc2c(c1)C(=O)N(C)C[C@@H](OC)[C@H](C)CN(C(=O)C1CCOCC1)[C@@H](C)CO2	-59	.	-87*
C[C@@H]1CN([C@@H](C)CO)C(=O)Cc2cc(NC(=O)Cc3cn(C)c4ccccc34)ccc2O[C@H]1CN(C)C(=O)Nc1ccc2c(c1)OCO2	7	1	-3
COc1cccc(-c2ccc([C@@H]3[C@@H](CO)N4CCCCN(S(=O)(=O)c5cccs5)C[C@H]34)cc2)c1	67	-1	-2
CN(C)C(=O)c1ccc(-c2ccc([C@@H]3[C@@H](CO)N(C(=O)C4CCCCC4)[C@H]3C#N)cc2)cc1	89	1	-31
CN(C)C(=O)[C@@H]1[C@@H](CO)[C@@H]2Cn3c(ccc(-c4ccncc4)c3=O)[C@H]1N2CC1CCCC1	85	1	1
COc1ccc(CN(C)C[C@H]2OCCCC[C@H](C)Oc3ccc(NC(=O)Nc4ccc(OC)cc4)cc3C(=O)N([C@@H](C)CO)C[C@H]2C)cc1	2	.	20
COc1ccccc1CN1CC2(C1)[C@H](c1ccccc1)[C@@H](CO)N2Cc1ccccc1	.	29	-90*
COc1ccc2c3c([nH]c2c1)[C@H](CO)N(CC1CC1)CC31CCN(S(=O)(=O)c2cccc(F)c2)CC1	.	8	-90*
C/C=C/c1ccc([C@@H]2[C@H](CO)N3CCCCN(S(=O)(=O)c4cccc(C)c4)C[C@@H]23)cc1	76	-1	-74
O=C(Nc1cccc(F)c1)N1C[C@H]2[C@@H](c3ccccc31)[C@@H](CO)N2C(=O)Cc1ccccc1	52	-2	9
CCCNC(=O)N1[C@H](C#N)[C@@H](c2ccccc2C2=CCCC2)[C@@H]1CO	.	-2	-89*
Cc1noc(C)c1S(=O)(=O)N(C)C[C@@H]1OCCCC[C@@H](C)Oc2ccc(NC(=O)Nc3ccccc3)cc2C(=O)N([C@H](C)CO)C[C@H]1C	.	14	-83*
CCCNC(=O)N1[C@H](CO)[C@H](c2ccccc2)[C@@H]1C#N	21	-3	35
C[C@@H]1CCCCO[C@H](CN(C)C(=O)C2CCCCC2)[C@@H](C)CN([C@@H](C)CO)C(=O)c2cc(NC(=O)c3ccccc3)ccc2O1	54	-8	-85*
OC[C@@H]1[C@H](c2ccc(-c3cccnc3)cc2)[C@@H]2CN(Cc3ccccn3)CCCCN12	95	-4	-45
SMILES	Tcruzi prolif	C diff growth	Pf Dd2 inh
COc1ccc(NC(=O)N(C)C[C@@H]2Oc3ncc(C#CCN(C)C)cc3C(=O)N([C@H](C)CO)C[C@H]2C)cc1	.	0	23
COc1cccc(-c2ccc([C@@H]3[C@H]4CN(CC5CC5)CCCCN4[C@H]3CO)cc2)c1	93	0	10
C[C@H]1CN([C@@H](C)CO)C(=O)c2cccc(NC(=O)c3ccc(-c4nccs4)cc3)c2O[C@H]1CN(C)Cc1ccc(-c2ccccc2)cc1	34	32	-54
CO[C@@H]1CN(C)C(=O)c2ccc(NC(C)=O)cc2OC[C@@H](C)NC[C@@H]1C	.	2	-13
CCc1csc(N2[C@H](C#N)[C@H](c3ccccc3-c3ccc(F)cc3)[C@H]2CO)n1	.	-1	-93*
C[C@@H]1CCCCO[C@@H](CN(C)Cc2ccncc2)[C@H](C)CN([C@@H](C)CO)C(=O)c2cc(NC(=O)Nc3cccc4ccccc34)ccc2O1	106	9	24
COc1cc(CN2CC3(CN(C(=O)Nc4c(C)noc4C)C3)c3c([nH]c4cc(OC)ccc34)[C@@H]2CO)cc(OC)c1	.	-1	-85*
C[C@@H]1CN([C@@H](C)CO)C(=O)c2cccc(NC(=O)c3nc4ccccc4s3)c2O[C@H]1CN(C)Cc1ccc(C(=O)Nc2ccccc2N)cc1	104*	.	-91*
C[C@@H]1CCCCO[C@@H](CN(C)S(=O)(=O)c2cccs2)[C@H](C)CN([C@@H](C)CO)C(=O)c2cc(NC(=O)Nc3ccc4c(c3)OCO4)ccc2O1	76	6	-25
N#C[C@@H]1[C@@H](c2ccccc2C2=CCCCC2)[C@@H](CO)N1C(=O)c1cccc(F)c1	.	8	-14
Cc1noc(C)c1NC(=O)Nc1ccc2c(c1)C(=O)N([C@@H](C)CO)C[C@H](C)[C@@H](CN(C)Cc1ccc(Cl)c(Cl)c1)OCCCC[C@@H](C)O2	109	6	-85*
COc1ccc(NC(=O)N(C)C[C@H]2Oc3ncc(-c4cccnc4)cc3C(=O)N([C@H](C)CO)C[C@@H]2C)cc1	-51	-7	-83*
COc1ccc(S(=O)(=O)Nc2ccc3c(c2)C(=O)N([C@H](C)CO)C[C@H](C)[C@@H](CN(C)S(=O)(=O)c2c(C)noc2C)OCCCC[C@H](C)O3)cc1	42	-5	-14
CCCC#Cc1ccc([C@H]2[C@@H](CO)N(C(=O)NC(C)C)[C@@H]2CNC(C)=O)cc1	.	0	-6
CCCC#Cc1ccc2c(c1)O[C@H](CN(C)Cc1ccc3c(c1)OCO3)[C@@H](C)CN([C@@H](C)CO)S2(=O)=O	91	30	.

High-throughput results: PubChem, Broad Institute
